Screening results from PubChem.
Shown are actives, neighbours in structure and some others; about 3.9% of the full set was active somewhere.
FBA Mtb inh = inhibitors of M. tuberculosis fructose-bisphosphate aldolase | purified M. tuberculosis FBA, fluorescence read-out | hit rate 2.3% among 360,000 | inhibition, % at 1 µM | AID 588726
Target sequence (P9WQA3 whole entry, looked up): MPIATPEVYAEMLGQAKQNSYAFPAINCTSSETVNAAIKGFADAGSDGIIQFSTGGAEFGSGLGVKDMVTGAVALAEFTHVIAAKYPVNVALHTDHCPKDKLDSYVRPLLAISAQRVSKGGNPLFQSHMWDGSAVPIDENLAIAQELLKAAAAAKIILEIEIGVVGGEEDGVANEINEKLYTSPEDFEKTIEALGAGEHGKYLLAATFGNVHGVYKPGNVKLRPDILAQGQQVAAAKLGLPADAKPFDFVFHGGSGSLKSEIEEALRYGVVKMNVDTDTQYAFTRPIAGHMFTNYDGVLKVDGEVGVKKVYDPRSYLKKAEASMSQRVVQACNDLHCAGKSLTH
PrPC TRFRET = reduces human prion protein on the cell surface; P04156; cell surface PrPC, TR-FRET read-out; inhibition, % at 13.8 µM; hit rate 0.43% among 370,000; AID 720596; in the data active = inhibition above about 24%
Vc quorum ag = inducers of Vibrio cholerae quorum light production without autoinducers | V. cholerae BH1578 lux reporter, luminescence, 6 h | activation, % at 18.7 µM | hit rate 0.16% among 350,000 | AID 588436; in the data active = activation mostly above about 9.7%, no sharp cut-off
GDH-TPI counter-1 = inhibits GDH-TPI coupling enzymes, artifact for Mtb FBA screen. AID 588335. inhibition, % at 4.8 µM. hit rate 1.2% among 360,000. GDH-TPI coupled enzyme counterscreen, NADH absorbance; in the data active = inhibition above about 30%
3CLpro inhibitor = SARS-CoV 3CLpro protease inhibition; P0C6X7; recombinant SARS-CoV 3CLpro, quenched FRET peptide cleavage; inhibition, % at 6 µM; hit rate 0.14% among 290,000; in the data active = inhibition above about 12%
Mtb FBA confirm = confirmation of M. tuberculosis fructose-bisphosphate aldolase inhibitors. hit rate 78% among 5,600. shares compounds with FBA Mtb inh. purified M. tuberculosis FBA, fluorescence read-out. inhibition, % at 1 µM. AID 651616
GDH-TPI counter-2 = inhibits GDH-TPI coupling enzymes, flagging Mtb FBA hits; shares compounds with FBA Mtb inh; GDH-TPI coupled enzyme counterscreen, fluorescence; inhibition, % at 1 µM; hit rate 81% among 5,600; AID 652141; in the data active = inhibition above about 10%
Large screens that a line does not name were inactive (follow-up assays come after a bar, where shown). Cut-off read from the data, not from the text of the source, unless noted: active = inhibition above about 27%; inactive = the rest.

COc1ccc2oc(=O)c(C(=O)NCc3ccc(F)cc3)cc2c1	FBA Mtb inh 54 | Mtb FBA confirm 90 | GDH-TPI counter-2 70
O=C(c1ccncc1)c1ccc(N2CCN(C3CC(=O)N(Cc4ccccc4)C3=O)CC2)cc1 (stereo unspecified)	none
COc1ccccc1NS(=O)(=O)c1cc(NC(=O)CNC(=O)c2ccc(C)s2)ccc1Cl	none
CC1(C)Cc2c(c(-c3ccco3)nc3sc4c(NCCO)ncnc4c23)CO1	FBA Mtb inh 44 | Mtb FBA confirm 135 | GDH-TPI counter-2 101
COC(=O)C1CCN(C(=O)/C=C/c2ccc(OC)cc2)CC1	none
CCCc1cc(=O)oc2c(CN3CCN(C)CC3)c(O)ccc12	none (no result: FBA Mtb inh)
CC1(C)Cc2c(C#N)c(NCCc3ccccc3)nc(-c3ccco3)c2CO1	FBA Mtb inh 35 | Mtb FBA confirm 171 | GDH-TPI counter-2 135
COc1ccccc1C(=O)N/C(=C/c1ccc2c(c1)OCO2)C(=O)Nc1ccc(C(=O)O)cc1	none
O=C(CSCc1nc2scc(-c3cccs3)c2c(=O)[nH]1)Nc1ccccn1	FBA Mtb inh 34 | Mtb FBA confirm inactive | GDH-TPI counter-2 inactive
CCOC(=O)c1n[nH]n2c1nc(=O)c1ccccc12	FBA Mtb inh 33 | Mtb FBA confirm 116 | GDH-TPI counter-2 108
O=C(NCc1ccccc1)C1=C[C@H](c2coc3ccccc3c2=O)C[C@H](OCCCCO)O1	none
O=C(/C=C/c1ccc(Br)o1)Nc1nnc(C2CC2)s1	none (no result: FBA Mtb inh, PrPC TRFRET, Vc quorum ag, GDH-TPI counter-1)
O=c1c2[nH]c3ccccc3c2ncn1CCN1CCOCC1	none
Cc1nc(OCc2ccccc2)c2ccccc2n1	none
CN(C)/C=N/c1nc2nccc(-c3ccc(F)cc3)n2n1	FBA Mtb inh 88 | Mtb FBA confirm 62 | GDH-TPI counter-2 56
CCOC(=O)N1CCN(C(=O)c2cn(CCOC)c(=O)c3c2c2ccccc2n3C)CC1	FBA Mtb inh 43 | Mtb FBA confirm active | GDH-TPI counter-2 active
CCOC(=O)CCn1c2nc(C)cc(C)c2c(=O)n1-c1ccccc1	FBA Mtb inh 28 | Mtb FBA confirm 49 | GDH-TPI counter-2 41
CCc1ccc(NS(=O)(=O)c2c(C(=O)N3CCCCCC3)c(C)n(C)c2C)cc1	none
O=C1c2cccc3cc([N+](=O)[O-])cc(c23)C(=O)N1CCN1CCCC1	none
